This is a sample that favours compounds with a hit; in the whole collection about 0.51% have one here.
p-CIP stab down: lowers stability of the mouse p/CIP coactivator protein; Q05BA5; F442A p/CIP-EGFP cells, EGFP fluorescence, 16 h; decrease of EGFP signal, % at 10 µM; 290,000 compounds, 0.01% hits; AID 1984;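 active means EGFP signal decrease of at least 30% at 10 µM or well 3 SD below plate mean, unless failing retest; inactive means the rest, including hits failing retest or dose response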
Target sequence (Q05BA5 1-1403): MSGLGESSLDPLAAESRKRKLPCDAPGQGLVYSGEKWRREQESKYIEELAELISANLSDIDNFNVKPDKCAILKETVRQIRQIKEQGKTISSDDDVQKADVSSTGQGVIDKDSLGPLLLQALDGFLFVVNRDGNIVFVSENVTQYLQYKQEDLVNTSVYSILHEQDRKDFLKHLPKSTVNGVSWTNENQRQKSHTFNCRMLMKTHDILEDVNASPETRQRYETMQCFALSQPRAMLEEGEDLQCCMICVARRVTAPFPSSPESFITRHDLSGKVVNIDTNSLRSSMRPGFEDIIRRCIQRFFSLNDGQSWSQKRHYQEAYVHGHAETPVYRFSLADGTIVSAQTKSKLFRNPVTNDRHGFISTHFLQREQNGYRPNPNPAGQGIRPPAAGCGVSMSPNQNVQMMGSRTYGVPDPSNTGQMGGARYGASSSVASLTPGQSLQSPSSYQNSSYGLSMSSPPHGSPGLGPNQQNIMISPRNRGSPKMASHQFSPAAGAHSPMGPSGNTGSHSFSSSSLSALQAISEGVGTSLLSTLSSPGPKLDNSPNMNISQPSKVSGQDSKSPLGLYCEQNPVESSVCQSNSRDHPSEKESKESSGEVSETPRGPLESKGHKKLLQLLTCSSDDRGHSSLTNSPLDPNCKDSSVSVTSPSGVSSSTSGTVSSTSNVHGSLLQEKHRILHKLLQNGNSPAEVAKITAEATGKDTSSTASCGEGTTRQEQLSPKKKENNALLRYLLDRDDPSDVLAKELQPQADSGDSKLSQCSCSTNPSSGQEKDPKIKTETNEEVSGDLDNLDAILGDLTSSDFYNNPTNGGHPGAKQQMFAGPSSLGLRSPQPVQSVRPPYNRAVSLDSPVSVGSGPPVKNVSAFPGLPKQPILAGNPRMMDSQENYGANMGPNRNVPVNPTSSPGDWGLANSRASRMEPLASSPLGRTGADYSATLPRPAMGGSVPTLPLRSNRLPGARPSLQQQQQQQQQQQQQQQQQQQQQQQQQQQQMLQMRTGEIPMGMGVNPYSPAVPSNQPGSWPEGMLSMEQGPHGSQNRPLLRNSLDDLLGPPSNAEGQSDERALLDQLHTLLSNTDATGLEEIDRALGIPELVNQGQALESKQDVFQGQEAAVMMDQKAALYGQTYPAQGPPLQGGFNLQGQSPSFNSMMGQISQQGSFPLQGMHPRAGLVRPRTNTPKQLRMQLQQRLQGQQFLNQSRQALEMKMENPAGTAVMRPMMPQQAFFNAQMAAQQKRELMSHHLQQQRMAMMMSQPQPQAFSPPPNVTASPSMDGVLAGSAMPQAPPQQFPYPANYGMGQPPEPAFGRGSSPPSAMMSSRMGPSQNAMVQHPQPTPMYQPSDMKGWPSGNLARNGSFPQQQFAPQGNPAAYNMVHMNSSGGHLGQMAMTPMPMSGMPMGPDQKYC
E coli growth-1: reduces bacterial viability in AddAB counter-screen; E. coli V3065 growth, OD600 absorbance, 18 h; inhibition, % at 11.9 µM; 330,000 compounds, 0.27% hits;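 active means inhibition above the campaign's mean inhibition across all tested compounds plus 3 SD, cut at about 9.9% in these data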;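 further: uninfected addAB+ strain grown without phage in ampicillin broth; 0% = DMSO wells and 100% = ciprofloxacin 0.95 µg/ml wells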
phage Ecoli inh: E. coli growth loss with phage present; growth absorbance; inhibition, % at 11.9 µM; 360,000 compounds, 0.26% hits; in the data active means inhibition above about 11%
E coli growth-2: blocks Escherichia coli growth; OD600 absorbance (no concentration beside the values); OD600, 23 h; stronger effect = lower value; 330,000 compounds, 0.21% hits;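 active means OD600 absorbance below the run mean of sample wells minus 3.6 SD, in any replicate, cut at about 0.56 in these data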
AddAB inh: less growth of phage-infected E. coli with AddAB; E. coli expressing H. pylori AddAB, absorbance growth; inhibition, % at 11.9 µM; 330,000 compounds, 0.29% hits; in the data active means inhibition above about 12%;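 further: 0% = vehicle wells of infected cells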
Tat transport: inhibitors of E. coli Tat protein transport; E. coli MC4100 TorA-mCherry Tat export, fluorescence; inhibition, % at 10 µM; 340,000 compounds, 0.036% hits; AID 488895;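 active means mean replicate inhibition at least 50% and at least half of replicates individually reaching 50%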;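 further: exported cargo escapes ClpAP degradation while cytoplasmic cargo is degraded and loses fluorescence; 0% = median of neutral control wells and 100% = median of NaSCN control wells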
AddAB confirm: growth loss of T4-infected E. coli expressing H. pylori AddAB, confirmed; inhibition, % at 11.9 µM; E. coli V3065 expressing H. pylori AddAB, T4 phage, OD; T4 phage with gene 2 nonsense mutations; AID 488942; shares compounds with AddAB inh; 880 compounds, 64% hits;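 active means mean inhibition above a set limit taken from the earlier primary screen, cut at about 13% in these data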;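 further: higher means less bacterial growth since AddAB block lets phage replicate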
RecBCD counter: counter-screen: growth loss of RecBCD+ E. coli with mutant T4 phage | inhibition, % at 11.9 µM | 880 compounds, 73% hits | AID 488955 | shares compounds with AddAB inh | E. coli V66 + mutant T4 phage, OD growth;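 active means mean inhibition above the mean of solvent-only control wells plus 3 SD, cut at about 4% in these data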;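 further: optical density read after an 18 h incubation at 37 °C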
Bact viability: counter-screen for AddAB inhibitors: inhibitors of bacterial viability | shares compounds with AddAB inh | 880 compounds, 35% hits | inhibition, % at 11.9 µM | absorbance (AddAB counterscreen); in the data active means inhibition above about 25%
RecBCD conf: confirmation: growth loss of phage-infected RecBCD+ E. coli (RecBCD inhibitor screen); shares compounds with phage Ecoli inh; E. coli V66 + T4 2- phage, growth OD; inhibition, % at 11.9 µM; 890 compounds, 45% hits; AID 651982;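 active means mean inhibition over triplicates exceeding the hit threshold derived in the original primary screen, cut at about 11% in these data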
Ecoli viability: inhibits E. coli viability, flagging RecBCD hits as nonselective. AID 651983. 890 compounds, 29% hits. absorbance (OD) growth. inhibition, % at 11.9 µM. shares compounds with phage Ecoli inh; in the data active means inhibition above about 20%;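 further: E. coli strain V66 grown with compound alone and no phage infection; 0% = bacteria with DMSO vehicle only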
AddAB counter: growth loss of phage-infected AddAB E. coli, RecBCD counter-screen | shares compounds with phage Ecoli inh | E. coli expressing H. pylori AddAB + T4 phage, OD growth; gene 2 mutant T4, recBCD-deleted host | inhibition, % at 11.9 µM | 890 compounds, 45% hits | AID 651984;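 active means mean inhibition above the solvent-only control wells' mean plus 3 SD, cut at about 22% in these data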;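 further: higher means less bacterial growth from phage killing when AddAB is blocked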
Active calls of the source: *; / = not tested or not shown.

SMILES	p-CIP stab down	E coli growth-1	phage Ecoli inh	E coli growth-2	AddAB inh	Tat transport	AddAB confirm	RecBCD counter	Bact viability	RecBCD conf	Ecoli viability	AddAB counter
CCCCC(=O)NC(c1ccc(N(CC)CC)cc1)c1ccc2cccnc2c1O (stereo unspecified)	-3	17*	19*	/	20*	1	24*	17*	19	12*	14	19
CCc1nc2c(OCC3COc4ccccc4O3)cccn2c1N(C)C(=O)c1cccs1 (stereo unspecified)	/	/	0	/	/	/	/	/	/	/	/	/
O=C(CCCN1C(=O)[C@H]2CC=CC[C@H]2C1=O)NCc1nc(-c2ccc(Cl)cc2)no1	-7	0	2	0.68	3	-7	/	/	/	/	/	/
C(=N\Nc1nc2ccccc2s1)/c1ccccn1	-13	16*	21*	/	15*	/	19*	14*	13	11	12	21
O=c1c(O)c(-c2cccs2)oc2ccccc12	-264	25*	12*	0.68	23*	3	9	11*	4	5	8	12
O=C(Cn1c(C(=O)N2CCc3ccccc3C2)cc2sccc21)c1ccccc1	2	2	/	0.77	0	12	/	/	/	/	/	/
O=C(Nc1cccc2ccccc12)c1ccc([N+](=O)[O-])o1	-12	8	3	0.62	5	-13	/	/	/	/	/	/
O=C(CN(c1ccc(Cl)cc1)S(=O)(=O)c1ccccc1)N1CCN(c2ccccc2)CC1	-9	2	2	0.74	3	11	/	/	/	/	/	/
CN1CCc2c(sc(NC(=O)c3ccc([N+](=O)[O-])o3)c2C(N)=O)C1	-28	99*	80*	/	99*	56*	102*	82*	102*	69*	89*	103*
Cc1ccc(C(=O)Sc2cccccc2=O)cc1	7	52*	62*	0.14*	51*	82*	64*	61*	61*	78*	81*	89*
CN[C@@H](CO)C(=O)NC[C@H]1O[C@@H](n2cnc3c(=O)[nH]c(N)nc32)[C@H](O)[C@@H]1O	/	/	5	/	/	/	/	/	/	/	/	/
COCCn1c(SCC(=O)N2CC(C)OC(C)C2)nc2c([nH]c3ccccc32)c1=O (stereo unspecified)	-2	2	-2	0.71	3	-4	/	/	/	/	/	/
Nc1c(S(=O)(=O)c2ccccc2)c2nc3ccccc3nc2n1N=Cc1cccc(O)c1	/	/	/	0.76	/	/	/	/	/	/	/	/
CCCCNC(=O)c1cn(CC)c2cc(N3CCN(C)CC3)c(F)cc2c1=O	-5	98*	97*	0.071*	100*	/	98*	100*	99*	103*	104*	104*
CCc1ccc(Nc2c([N+](=O)[O-])c(=O)oc3ccccc23)cc1	0	3	1	0.64	3	0	/	/	/	/	/	/
CCn1cc(C(=O)NCCC(C)C)c(=O)c2cc(F)c(N3CCN(C)CC3)cc21	0	99*	40*	0.066*	100*	9	99*	59*	99*	19*	36*	93*
Cc1ccccc1CN1CCc2c(OCC(=O)N3CCCc4ccccc43)cccc2C1=O	-7	-1	0	0.77	-4	3	/	/	/	/	/	/
Cc1ccc(C(=O)Nc2ccc3ccccc3n2)cc1	6	-1	2	0.66	4	-4	/	/	/	/	/	/
O=C(O)c1ccnc(Cl)c1	-17	-1	1	0.65	1	-7	/	/	/	/	/	/
O=C1NCCN1c1ncc([N+](=O)[O-])s1	/	101*	98*	0.066*	100*	21	96*	95*	96*	96*	97*	101*
CO[C@@]1(NC(=O)C2SC(=C(C(N)=O)C(=O)O)S2)C(=O)N2C(C(=O)O)=C(CSc3nnnn3C)CS[C@@H]21 (stereo partly specified)	/	97*	100*	/	97*	-79	101*	101*	101*	103*	105*	103*
CCCCC(=O)NC(c1ccc(Cl)cc1)c1ccc2cccnc2c1O (stereo unspecified)	/	30*	20*	/	31*	-5	29*	22*	23	12*	14	33*
Cc1ccnc(NC(=O)c2ccc([N+](=O)[O-])o2)c1	-21	33*	13*	0.56	27*	-10	99*	9.8*	30*	8	10	75*
O=C(NNc1cc(Br)c(O)c(Br)c1)c1ccccc1	5	97*	78*	0.52	102*	-9	97*	50*	97*	39*	50*	101*
O=c1[nH]cnc2c1ncn2[C@H]1CC[C@@H](CO)O1	-8	98*	101*	/	97*	8	98*	96*	98*	98*	100*	99*
SMILES	p-CIP stab down	E coli growth-1	phage Ecoli inh	E coli growth-2	AddAB inh	Tat transport	AddAB confirm	RecBCD counter	Bact viability	RecBCD conf	Ecoli viability	AddAB counter
Cc1oc(-c2ccc(Cl)cc2)cc1C(=O)/C(C#N)=C/Nc1cccc(OC(F)(F)F)c1	-4	1	1	/	1	5	/	/	/	/	/	/
O=c1c2ccccc2oc2ccccc12	/	/	3	/	/	/	/	/	/	/	/	/
C=C1c2cccc(O)c2C(=O)C2C(=O)[C@]3(O)C(=O)C(C(N)=O)C(=O)[C@@H](N(C)C)[C@@H]3[C@@H](O)[C@H]12 (stereo partly specified)	/	102*	99*	/	100*	145*	101*	101*	99*	103*	105*	104*
COCC(=O)N1CCC(Oc2ccc(C(=O)NC(C)c3csc(C)n3)cc2)CC1 (stereo unspecified)	8	-1	0	0.67	3	-5	/	/	/	/	/	/
O=C(Cn1cnc2ccccc21)Nc1ccc(SC(F)F)cc1	-26	13*	17*	0.55	15*	-29	7	13*	10	6	9	11
CC(Nc1c([N+](=O)[O-])c(=O)oc2ccccc12)C(Cl)c1ccccc1 (stereo unspecified)	0	2	3	0.73	-2	-6	/	/	/	/	/	/

High-throughput results deposited in PubChem BioAssay by several laboratories.
